# Experimental data reported in paper PMC6212790, “How bacterial xenogeneic silencer rok distinguishes foreign from self DNA in its resident genome”.
# Whole data set: some 33,000 sequences, median “e-score” near -0.038, cut for the highest 2% near 0.33. The list comes from a sample in which the highest values are over-represented; it also holds similar and randomly drawn sequences.
# Target: T1, GST-Rok-C97-191 (Bacillus subtilis subsp. subtilis str. …, UniProt O34857 97-191)
# T1 sequence: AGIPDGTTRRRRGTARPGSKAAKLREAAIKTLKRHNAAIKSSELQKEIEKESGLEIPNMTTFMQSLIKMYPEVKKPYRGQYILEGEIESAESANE
# Assay: protein binding microarray; Rok is a gene silencer of Bacillus subtilis; high values mean tight binding
# Details: protein: recombinant; tags: GST (pTH5325, pDEST15-Magic modified); dsDNA, one strand shown
# In short: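 Each has a 25-mer constant primer and a 35-mer variable part from a de Bruijn sequence of order 10, covering every non-palindromic 8-mer at least 32 times (palindromic 16). Preference for each 8-mer is given as a rank-based, unitless enrichment score (E-score). Its range runs from 0.5 (most favored) to −0.5 (most disfavored).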
row,Sequence,binding signal [E-score]
1,ACCACAGA,0.0469
2,GTAATAAC,0.0936
3,GGGTAGTA,0.3
4,TATATAGA,0.397
5,AACTACTG,0.424
6,CGGCGGTA,0.123
7,ATTAAACG,0.0877
8,ACAATATG,0.146
9,AATGTATC,0.187
10,GAGTAGTA,0.305
11,TATATACA,0.402
12,ACTACTGA,0.269
13,ACTCATCT,-0.0629
14,ATGGTATC,0.0289
15,AAACTAGT,0.445
16,ATTATATC,0.384
17,ATCTGTAC,0.0594
18,CAATCTGC,0.0189
19,AACATCGA,0.134
20,ACATCGAA,0.0242
21,AATTTCGC,0.151
22,AAGTATTA,0.349
23,TAATAGTA,0.423
24,ATTGGTAC,0.278
25,TCATACCA,0.0725

row,Sequence,binding signal [E-score]
1,GTTATGTA,0.292
2,GAAATTGC,0.239
3,CTACATAA,0.203
4,TAGTAGAA,0.433
5,GAAATCTC,0.209
6,ATCGTAGC,-0.0487
7,GAGTAATA,0.182
8,GTACTAAC,0.145
9,ATGGACGC,-0.141
10,ATGCCCAC,-0.129
11,CGCCGTTC,-0.164
12,GCCGTAAA,-0.0195
13,GATCTACA,0.29
14,AAAGTGAC,-0.0335
15,TTACATAA,0.288
16,TATAGAAA,0.397
17,AAACTTCA,0.0505
18,ACTATCGA,0.348
19,ATATTCTA,0.408
20,AATAGTAT,0.332
21,CATTAACC,-0.0128
22,ATCTGTAA,0.106
23,CCCATTTC,0.0795
24,AAATTTAG,0.242
25,ATTAGAAA,0.282

row,Sequence,binding signal [E-score]
1,ACGTATAT,0.373
2,ACTATATC,0.284
3,ACTATGTA,0.356
4,GTATATAC,0.43
5,AGCCATTG,-0.0954
6,TAGTGGGA,0.119
7,AAAATATA,0.399
8,TGGCAAAA,0.122
9,GGTAGAAC,0.4
10,ACTATGGA,0.0778
11,ACTCCAAA,-0.0283
12,AGAGAATG,0.0921
13,ATAGTTGG,0.00189
14,CTACTAAG,0.261
15,ATATTTTG,0.237
16,GCTAGGCA,-0.0675
17,GATAAGAA,0.0314
18,AGCTACCA,0.35
19,CGCTTTCC,-0.13
20,CTAATTAG,0.362
21,AACCCACT,0.0905
22,GGAAACCA,-0.105
23,ATAGTAGG,0.329
24,AAGTGCGG,0.009
25,AATACGCT,-0.133

row,Sequence,binding signal [E-score]
1,AATTGCTA,0.328
2,AACTAGGT,0.318
3,GACAGCGA,-0.193
4,AGTAATAA,0.238
5,GACCGGAA,-0.0227
6,ATTTTGTA,0.228
7,ATGTAAAC,0.031
8,ACTCCTTA,0.00627
9,TATAGATA,0.368
10,ATATAATG,0.3
11,TTAGAAAA,0.263
12,AGCAGTAT,0.0236
13,AATTAGAA,0.202
14,CATATGAA,-0.0194
15,CACAACTA,0.199
16,CTACCATA,0.324
17,AGCTCTTA,0.106
18,AAAGGTCA,-0.146
19,GACAGACA,-0.102
20,CGTACTTA,0.23
21,CTTTAACA,0.072
22,AAATGTAG,0.286
23,TATAAATA,0.381
24,AACTAGTC,0.0892
25,AACATGTA,0.237

row,Sequence,binding signal [E-score]
1,ACATTTAC,0.315
2,AAACTCTT,0.063
3,ATTCCGGC,0.0407
4,TACAAATA,0.359
5,CGTAGATA,0.21
6,AGCTTTGA,0.0387
7,TACTATAA,0.408
8,AGTATATA,0.428
9,CAACAAGA,-0.163
10,AACTACCT,0.412
11,ATGAATCA,-0.0987
12,AAATACAG,0.123
13,GAGGTATA,0.243
14,ACCTAGAA,0.142
15,ATATACTA,0.436
16,GAACAGAC,-0.0366
17,ACCTCACT,-0.0237
18,GTATTAAA,0.158
19,TAGTCAAA,0.158
20,AATCGTCG,-0.0319
21,ATATGTTA,0.331
22,GTAGATAA,0.397
23,ACTACGAC,0.0766
24,ATGGTAAA,0.23
25,ATGTATAC,0.308

row,Sequence,binding signal [E-score]
1,ACACTGGT,0.0216
2,ACCTATTC,0.0409
3,GCGGCAGA,-0.0665
4,AACTATCT,0.294
5,TACAGGAA,0.0535
6,GAATAGAA,0.209
7,AGCTCGTA,0.00298
8,AGTACTCA,-0.0984
9,ATAATTTA,0.354
10,ATAGATTG,0.304
11,CCGACAAC,-0.076
12,ATTCACTA,0.174
13,CTAAGTAG,0.275
14,CGTAAGTA,0.16
15,CGCCTACG,-0.0439
16,GATGTACA,0.29
17,GTCCCTGA,-0.188
18,GAAGAGGA,-0.151
19,ATGGTAGG,0.278
20,CAATGTAC,0.204
21,TAGTAACA,0.345
22,CTAACTAC,0.348
23,ATTACTAA,0.326
24,CGACTACC,0.000144
25,AGCTCGGG,-0.116

row,Sequence,binding signal [E-score]
1,ACATCAAA,0.02
2,ATGTAGGA,0.201
3,AATAGCGC,0.114
4,CTAGCTAG,0.294
5,AATTACAT,0.339
6,TAATTACA,0.396
7,GAATCGCA,-0.139
8,CGTTTATC,0.231
9,CTTTTTGC,-0.0956
10,AAAAGTAC,0.279
11,AAACATAT,0.276
12,CTATATCA,0.185
13,AATGATGA,0.00727
14,CCAACCTA,-0.0204
15,ATAGAAAC,0.326
16,CGATGACC,-0.125
17,CAAATATA,0.346
18,GTTCAACA,0.0437
19,ACCGCTAA,0.13
20,TCACTAGA,0.155
21,CGGCACTA,0.0999
22,ATAAACTA,0.359
23,CTCTATGC,-0.0298
24,ATAATATG,0.244
